From PubChem BioAssay
EPAC1 ag val = human EPAC1 agonism, validation | O95398 | EPAC1 Rap1b BODIPY-GDP exchange, fluorescence | Potency, µM, hits mostly activators | 16,000 compounds, 1% hits | AID 1645883; also: nearly all actives have a fitted effect of over 70% in size
Target sequence (O95398 whole entry, looked up): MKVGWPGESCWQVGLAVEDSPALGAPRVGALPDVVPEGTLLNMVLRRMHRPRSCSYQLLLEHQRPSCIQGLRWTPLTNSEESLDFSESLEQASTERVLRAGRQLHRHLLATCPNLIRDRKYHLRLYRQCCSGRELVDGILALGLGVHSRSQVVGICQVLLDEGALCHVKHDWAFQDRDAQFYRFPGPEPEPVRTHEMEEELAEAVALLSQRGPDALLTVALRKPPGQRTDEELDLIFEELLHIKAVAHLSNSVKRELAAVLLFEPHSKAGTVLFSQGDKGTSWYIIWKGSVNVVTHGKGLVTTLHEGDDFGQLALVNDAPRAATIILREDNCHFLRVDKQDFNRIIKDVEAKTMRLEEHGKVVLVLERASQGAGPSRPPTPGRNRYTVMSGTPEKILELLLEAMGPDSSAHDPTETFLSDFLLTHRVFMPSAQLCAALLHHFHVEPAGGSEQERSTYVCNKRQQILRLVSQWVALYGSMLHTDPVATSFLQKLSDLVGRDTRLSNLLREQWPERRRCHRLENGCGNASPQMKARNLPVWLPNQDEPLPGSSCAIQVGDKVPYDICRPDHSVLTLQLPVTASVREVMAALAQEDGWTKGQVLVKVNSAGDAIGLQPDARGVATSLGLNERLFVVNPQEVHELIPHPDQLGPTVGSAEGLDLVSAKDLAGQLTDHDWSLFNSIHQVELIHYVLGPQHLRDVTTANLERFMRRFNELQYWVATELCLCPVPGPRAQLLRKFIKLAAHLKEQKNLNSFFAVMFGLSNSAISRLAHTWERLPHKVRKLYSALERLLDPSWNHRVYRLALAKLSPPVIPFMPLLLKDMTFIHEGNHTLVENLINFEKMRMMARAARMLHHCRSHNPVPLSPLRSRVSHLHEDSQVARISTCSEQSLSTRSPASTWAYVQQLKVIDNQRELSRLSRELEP
EPAC2 ant val = validation of human EPAC2 antagonists; Q8WZA2; EPAC2 Rap1B BODIPY-GDP exchange, fluorescence; Potency, µM (series often up to 112 µM), most hits filed as inhibitors; 16,000 compounds, 1.7% hits; also: nearly all actives have a fitted effect of over 40% in size
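Normalized against a 6.5 mM cAMP agonist control, compounds were tested on 100 nM EPAC2 exchanging Rap1B-bound BODIPY-GDP (250 nM) for 50 uM GDP. Fluorescence drop (ex 480, em 540 nm) was tracked at room temperature over 30 min at 5-min intervals.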
Numbers stand for hits; . = inactive; ? = inconclusive; ! = a repeat was not active; [ ] = dose if it differs, or a comment. Hits are enriched below; roughly 3.1% of the tested compounds scored in any of these assays. Calls follow the shape of the dose curve; as a rule, active = well fitted curve in the direction sought with a large enough effect; inconclusive = small, poorly fitted or top-dose-only effect, or another doubt; inactive = no such curve, though single readings can be large; an effect the other way counts as inactive or inconclusive.

SMILES	EPAC1 ag val	EPAC2 ant val
CCOP(=S)(OCC)SCn1c(=O)oc2cc(Cl)ccc21	.	32µM
CCCCCC[C@H]1C(=O)O[C@H](C)[C@H](NC(=O)c2cccc(NC=O)c2O)C(=O)O[C@@H](C)[C@@H]1OC(=O)CC(C)C	.	45µM
C[C@H](NC(=O)[C@@H](N)Cc1ccc(O)cc1)C(=O)NCC(=O)N(C)[C@@H](Cc1ccccc1)C(=O)N[C@H](CO)CCS(C)=O (stereo partly specified)	.	.[11.4 µM]
CCCCCCCCCCCCCCCC[N+](C)(C)C	.	40µM!
O=C(CCl)c1ccc(Oc2ccc(C(=O)CCl)cc2)cc1	.	.
CCC1(c2cnc[nH]2)Cc2ccccc2C1	.	.
O=C1C(I)=CC(=C(c2cc(I)c(O)c(I)c2)c2ccccc2C(=O)O)C=C1I	.	45µM!
CCCCN(CC)c1c([N+](=O)[O-])cc(C(F)(F)F)cc1[N+](=O)[O-]	?	.
NCCc1ccc(O)cc1	.	.
[H+].[H+].[Hg+2].[O-]B([O-])[O-].[c-]1ccccc1	.	.
Nc1ccccc1C(=O)O	.	.
COc1cc2c(cc1-c1cc3cc4ccoc4cc3oc1=O)OCO2	.	1.3µM
N#CC(C#N)=NNc1ccc(OC(F)(F)F)cc1	.	40µM
C[C@@]1(CO)[C@H](O)CC[C@@]2(C)[C@H]1CC[C@H]1C[C@@H]3C[C@@]12CC[C@]3(O)CO	.	63µM
CC(C)(C)CC(C)(C)c1ccc(O)cc1	.	56µM
CCN1C[C@]2(C)CC[C@H](OC)[C@@]34[C@H]1C1(OCO[C@@]15C[C@H](OC)C1C[C@]3(O)C5[C@H]1OC)[C@@H](O)[C@H]24	.	.
OC[C@@H](O)[C@H]1O[C@@H]2O[C@@H](C(Cl)(Cl)Cl)O[C@@H]2[C@H]1O	.	.
COP(=S)(OC)Oc1ccc([N+](=O)[O-])cc1	.	?
OC[C@@H](O)[C@H]1O[C@@H]2O[C@H](C(Cl)(Cl)Cl)O[C@@H]2[C@H]1O	.	.
COc1cc2occc2c2oc(=O)ccc12	?	.
ClC1=C(Cl)[C@]2(Cl)[C@@H]3[C@H]4C[C@H]([C@@H]5O[C@H]45)[C@@H]3[C@@]1(Cl)C2(Cl)Cl	.	.
CCCCCCCCCC[N+](C)(C)CCCCCCCCCC	.	.
CCCCCCCCCC(CC)c1ccc(S(=O)(=O)O)cc1 (stereo unspecified)	.	56µM!
CC[C@@H](CO)NC(=O)[C@H]1C=C2c3cccc4c3c(cn4C)C[C@H]2N(C)C1	.	.
CCCN(CCC)c1c([N+](=O)[O-])cc(S(N)(=O)=O)cc1[N+](=O)[O-]	.	40µM
SMILES	EPAC1 ag val	EPAC2 ant val
O=C1CCC[C@H]2[C@H]3CCCN4CCCC(=CN12)[C@@H]34	.	.
NC[C@H](CS(=O)(=O)O)c1ccc(Cl)cc1	.	.
CCOC(=O)[C@]12Cc3ccsc3[C@H]1N(Cc1ccccc1)C(=O)c1ccccc12	?	56µM
C[C@H]1[C@@H]2Cc3ccc(O)cc3[C@@]1(C)CCN2C	.	.
CCCCCCC(=O)O[C@H]1CC[C@H]2[C@@H]3CC[C@H]4CC(=O)C=C(C)[C@]4(C)[C@H]3CC[C@]12C	.	.
CC(C)(O)[C@@H]1[C@H]2OC(=O)[C@@H]1[C@]1(O)C[C@H]3O[C@]34C(=O)O[C@H]2[C@]14C	.	.
C[C@]12CC[C@H]3[C@@H](CCC4=CC(=O)CC[C@@]43C)[C@@H]1CC[C@H]2O	.	.
C[C@]12CC[C@@H]3c4ccc(OC(=O)N(CCCl)CCCl)cc4CC[C@H]3[C@@H]1CC[C@@H]2OP(=O)(O)O	?	.
O=C1CS[C@@H](c2ccccc2Cl)c2cc(Cl)ccc2N1	.	32µM
CC[C@]1(O)CC(O[C@@H]2CC(N(C)C)C(O)C(C)O2)c2c(cc3c(c2O)C(=O)c2c(O)cccc2C3=O)C1C(=O)OC (stereo partly specified)	?	.
CCCOc1ccc2[nH]cc(C3=CCNCC3)c2n1	.	.
COc1cc(C[C@@H](C)N)c(OC)cc1C	?	.
CCC(=O)O[C@](Cc1ccccc1)(c1ccccc1)[C@H](C)CN(C)C	.	.
CCCCCCCCCc1ccc(O)cc1	?	45µM
NCCCC[C@H](NC(=O)[C@H](Cc1ccccc1)NC(=O)[C@H](CCCN=C(N)N)NC(=O)[C@@H](N)Cc1ccc(O)cc1)C(N)=O	.	.[11.4 µM]
CCOC(=O)[C@]12Cc3cc(OC)c(OC)cc3[C@H]1N(Cc1ccccc1)C(=O)c1ccccc12	.	.
CC[C@@]1(O)CC(O)c2c(cc3c(c2O)C(=O)c2c(O)ccc(O)c2C3=O)C1C(=O)OC (stereo partly specified)	112µM	.
CCC(C)(C)c1ccc(O)cc1	.	.
Oc1cc[c]([Hg][Cl])cc1	.	.
O=C1c2ccccc2-c2cccc3cccc1c23	112µM	.
C[C@H]1[C@H]2Cc3ccc(O)cc3[C@]1(C)CCN2CCc1ccccc1	.	.
CNc1ccc(C(=O)CC(O)CCC(C)C2OC(=O)CC(O)CC(=O)CC(O)CC(O)CC(O)CC(O)CC3(O)CC(O)C(C(=O)OC)C(CC(O[C@@H]4O[C@H](C)[C@@H](O)[C@H](N)[C@@H]4O)/C=C/C=C/C=C/C=C/C=C/C=C/C=C/C2C)O3)cc1 (stereo partly specified)	?	.
C#CCN1C(C)=C(C(=O)CCO)[C@@H](c2cccc(-n3oo3)c2)C(C(=O)OC)=C1C	?	20µM
